In all, about 39,000 compounds went through this assay and about 3,300 (8.5%) were called active. The list comes from a sample in which actives are over-represented; it also holds similar structures and randomly drawn compounds.
Tested on: HepG2
Experiment: cytotoxicity call (relative viability < 0.9)
Conditions: 10 µM

| Structure (SMILES) | cytotoxicity call |
| --- | --- |
| CN1CCN(C(=O)C[C@H]2CC[C@@H](NC(=O)c3ccc4c(c3)OCO4)[C@H](CO)O2)CC1 | inactive |
| O=C(C[C@H]1CC[C@H]2[C@@H](COC[C@@H](O)CN2C(=O)Nc2ccc(Cl)c(Cl)c2)O1)NCc1ccc(Cl)c(Cl)c1 | active |
| C[C@H](CO)N1C[C@H](C)[C@H](CN(C)Cc2ccc(Cl)c(Cl)c2)Oc2c(NC(=O)Nc3cccc4ccccc34)cccc2C1=O | inactive |
| C[C@@H]1CN([C@H](C)CO)C(=O)Cc2cc(NC(=O)C3CC3)ccc2O[C@H]1CN(C)C(=O)Nc1ccccc1 | inactive |
| O=C(Nc1cc(C(F)(F)F)cc(C(F)(F)F)c1)Nc1cnn(-c2ccc([N+](=O)[O-])cc2)c1C(F)(F)F | active |
| O=S1(=O)N[C@H](c2ccccc2)CO1 | inactive |
| C[C@@H]1CN([C@@H](C)CO)C(=O)Cc2cc(NS(C)(=O)=O)ccc2O[C@H]1CN(C)C(=O)Nc1ccc(F)cc1 | inactive |
| Cc1ccc(S(=O)(=O)Nc2ccc3c(c2)CC(=O)N([C@@H](C)CO)C[C@H](C)[C@H](CN(C)S(=O)(=O)c2cccs2)O3)cc1 | inactive |
| COCC(=O)Nc1ccc2c(c1)C(=O)N(C)C[C@@H](OC)[C@H](C)CN(C(=O)Nc1ccccc1F)[C@H](C)CO2 | inactive |
| COc1ccc([Si](C)(C)[C@H]2[C@H](CC(=O)N(CCO)Cc3ccccc3)O[C@@]3(C(=O)N(C)c4c(Br)cc(C)cc43)[C@@H]2C)cc1 | active |
| C[C@@H]1CN([C@@H](C)CO)C(=O)c2cc(NC(=O)Nc3cccc4ccccc34)ccc2O[C@@H](C)CCCCO[C@H]1CN(C)C(=O)NC1CCCCC1 | inactive |
| COc1ccc(CN(C)C[C@H]2Oc3ccc(NC(=O)Nc4cccc5ccccc45)cc3C(=O)N([C@H](C)CO)C[C@H]2C)cc1 | inactive |
| C[C@H]1CN([C@@H](C)CO)C(=O)c2cccc(NC(=O)Nc3ccccc3)c2O[C@@H]1CN(C)C(=O)Nc1cccc2ccccc12 | inactive |
| CN1CCN(C(c2ccccc2)c2ccccc2)CC1 | inactive |
| COc1ccc(S(=O)(=O)Nc2ccc3c(c2)C(=O)N([C@H](C)CO)C[C@@H](C)[C@@H](CN(C)C(=O)CCC(F)(F)F)OCCCC[C@H](C)O3)cc1 | inactive |
| C[C@@H]1CN([C@H](C)CO)C(=O)c2cc(C#CC3(O)CCCC3)cnc2O[C@@H]1CN(C)S(C)(=O)=O | inactive |
| COc1ccc([C@H]([C@@H](O)Cc2ccccc2)N(CC#C[C@@H](O)c2ccccc2)[C@@H](Cc2ccccc2)C(OC)OC)cc1 | inactive |
| C[C@@H]1CCCCO[C@H](CN(C)S(C)(=O)=O)[C@@H](C)CN([C@@H](C)CO)C(=O)c2cc(N(C)C)ccc2O1 | inactive |
| CCOC(=O)[C@@H](N)Cc1ccccc1 | inactive |
| Cc1ccc(S(=O)(=O)Nc2ccc3c(c2)CC(=O)N([C@@H](C)CO)C[C@@H](C)[C@H](CN(C)Cc2ccc(C(F)(F)F)cc2)O3)cc1 | inactive |
| NNC(=O)c1ccccc1O | inactive |
| C[C@H](CO)N1C[C@H](C)[C@@H](CN(C)C(=O)CCC(F)(F)F)OCCCC[C@H](C)Oc2ccc(NC(=O)CCC(F)(F)F)cc2C1=O | inactive |

| Structure (SMILES) | cytotoxicity call |
| --- | --- |
| COc1cc(NC(=O)Cn2cnc3c2c(=O)n(C)c(=O)n3C)cc(OC)c1OC | inactive |
| C[C@@H]1CN([C@H](C)CO)C(=O)Cc2cc(NC(=O)Nc3ccccc3)ccc2O[C@@H]1CN(C)Cc1ccc(Cl)c(Cl)c1 | active |
| O=c1ncc(F)c[nH]1 | inactive |
| C[C@H]1CN([C@@H](C)CO)C(=O)Cc2cc(NC(=O)Nc3cccc4ccccc34)ccc2O[C@H]1CN(C)Cc1ccc(C(=O)O)cc1 | inactive |
| C[C@@H]1CCCCO[C@H](CN(C)Cc2ccc(C(=O)O)cc2)[C@H](C)CN([C@@H](C)CO)C(=O)c2cc(NC(=O)Nc3ccccc3)ccc2O1 | inactive |
| CC(C)N(CCOc1c(Br)cc(/C=C/C(=O)NCCCOc2c(Br)cc(CCN(C)C)cc2Br)cc1Br)C(C)C | active |
| C[C@H]1CCCCO[C@H](CN(C)S(=O)(=O)c2cn(C)cn2)[C@@H](C)CN([C@@H](C)CO)C(=O)c2cc(NS(=O)(=O)c3ccc(F)cc3)ccc2O1 | inactive |
| Cc1noc(C)c1NC(=O)Nc1ccc2c(c1)C(=O)N([C@@H](C)CO)C[C@H](C)[C@@H](CN(C)Cc1ccc(C(F)(F)F)cc1)OCCCC[C@H](C)O2 | inactive |
| C[C@@H]1CN([C@H](C)CO)C(=O)c2cccc(NC(=O)Nc3ccc(F)cc3)c2O[C@@H]1CN(C)S(=O)(=O)c1cn(C)cn1 | inactive |
| COc1ccccc1Nc1nc(-c2ccc(Cl)cc2)cs1 | inactive |
| COc1cc(C=CC(=O)O)cc(OC)c1O | inactive |
| C[C@@H]1CN([C@@H](C)CO)C(=O)c2ccccc2-c2ccccc2CO[C@@H]1CN(C)S(=O)(=O)c1cn(C)cn1 | inactive |
| COc1ccc(NC(=O)Nc2ccc3c(c2)C(=O)N([C@@H](C)CO)C[C@@H](C)[C@H](CN(C)Cc2ccc(Cl)c(Cl)c2)O3)cc1 | inactive |
| C[C@@H]1CCCCO[C@H](CN(C)C(=O)Nc2ccc(F)cc2)[C@@H](C)CN([C@@H](C)CO)C(=O)c2cc(NC(=O)Cc3ccccc3)ccc2O1 | inactive |
| CCC(=O)c1ccc(O)cc1 | inactive |
| COc1ccc(S(=O)(=O)Nc2ccc3c(c2)C(=O)N([C@@H](C)CO)C[C@@H](C)[C@@H](CN(C)C(=O)Nc2ccc(C(F)(F)F)cc2)OCCCC[C@@H](C)O3)cc1 | active |
| COc1ccc2c3c([nH]c2c1)[C@H](CO)N(C[C@]13CCN(CC1)S(=O)(=O)C)C(=O)Nc1ccc(cc1)F | inactive |
| COc1ccc(NC(=O)Nc2ccc3c(c2)C(=O)N([C@@H](C)CO)C[C@@H](C)[C@H](CN(C)S(=O)(=O)c2ccccc2)OCCCC[C@@H](C)O3)cc1 | inactive |
| OCc1cn(-c2ccccc2)nn1 | inactive |
| C[C@@H]1CCCCO[C@@H](CN(C)CC2CCCCC2)[C@H](C)CN([C@H](C)CO)C(=O)c2cc(NC(=O)C3CCCCC3)ccc2O1 | inactive |
| COc1ccc(S(=O)(=O)Nc2ccc3c(c2)CC(=O)N([C@@H](C)CO)C[C@H](C)[C@@H](CN(C)S(=O)(=O)c2cccs2)O3)cc1 | inactive |
| COCC(=O)Nc1ccc2c(c1)OC[C@H](C)N(C(=O)Cc1ccccn1)C[C@H](C)[C@@H](OC)CN(C)C2=O | inactive |

| Structure (SMILES) | cytotoxicity call |
| --- | --- |
| CCC(C)C1NC(=O)C(CCNCS(=O)(=O)[O-])NC(=O)C(NC(=O)C(CCNCS(=O)(=O)[O-])NC(=O)C(NC(=O)C(CCNCS(=O)(=O)[O-])NC(=O)CCCCC(C)C)C(C)O)CCNC(=O)C(C(C)O)NC(=O)C(CCNCS(=O)(=O)[O-])NC(=O)C(CCNCS(=O)(=O)[O-])NC(=O)C(C(C)CC)NC1=O.[Na+].[Na+].[Na+].[Na+].[Na+] (stereo unspecified) | active |
| CC(C)=CCCC(C)=CCCC(C)=CCO [trans,trans-FARNESOL ] | inactive |
| C[C@@H]1CN([C@@H](C)CO)C(=O)c2cc(-c3ccc(C(=O)N(C)C)cc3)cnc2O[C@H]1CN(C)C(=O)CN(C)C | inactive |
| C[C@H](O)C#Cc1ccc2c(c1)O[C@@H](CN(C)C(=O)c1ccncc1)[C@H](C)CN([C@H](C)CO)S2(=O)=O | inactive |
| COc1ccc(S(=O)(=O)Nc2ccc3c(c2)C(=O)N([C@H](C)CO)C[C@@H](C)[C@H](CN(C)C(=O)Nc2ccc(F)cc2)OCCCC[C@H](C)O3)cc1 | inactive |
| O=C(NCCO)c1cc2ccccc2oc1=O | inactive |
| C[C@H](CO)N1C[C@H](C)[C@@H](CN(C)Cc2ccc3c(c2)OCO3)OCCCC[C@H](C)Oc2ccc(NC(=O)Nc3cccc4ccccc34)cc2C1=O | inactive |
| O=C(C[C@@H]1CC[C@@H](NC(=O)CN2CCOCC2)[C@@H](CO)O1)NC1CCC1 | inactive |
| C[C@@H]1CCCCO[C@@H](CN(C)S(=O)(=O)c2ccc(F)cc2)[C@@H](C)CN([C@@H](C)CO)C(=O)c2cc(NC(=O)Nc3cccc4ccccc34)ccc2O1 | inactive |
| C[C@@H]1CCCCO[C@H](CN(C)Cc2ccncc2)[C@H](C)CN([C@@H](C)CO)C(=O)c2cc(NC(=O)NC3CCCCC3)ccc2O1 | active |
| C[C@@H]1CCCCO[C@@H](CN(C)C(=O)c2ccccc2)[C@H](C)CN([C@H](C)CO)C(=O)c2cc(NS(=O)(=O)c3ccccc3)ccc2O1 | inactive |
| COc1ccc(/C=C/CN(C/C=C/c2ccc(OC)cc2)CCCNS(=O)(=O)c2cccc3cnccc23)cc1 | inactive |
| C[C@@H]1CN([C@@H](C)CO)C(=O)c2cc(NC(=O)Cn3cnnn3)ccc2O[C@H]1CN(C)Cc1ccc(Oc2ccccc2)cc1 | inactive |
| C[C@H](CO)N1C[C@H](C)[C@H](CN(C)C(=O)CN(C)C)Oc2cc(C#CCN(C)C)ccc2S1(=O)=O | inactive |
| Cn1cc(N2C[C@]3(COCCN(C(=O)C4(C#N)CC4)C3)OCC2=O)cn1 | inactive |
| CC(C)N1C[C@H](C)[C@@H](CN(C)Cc2ccc(Cl)c(Cl)c2)Oc2c(cccc2-c2nnc(-c3ccncc3)o2)C1=O | inactive |
| O=C(NC1CCCCCCC1)c1ccccc1-c1ccccc1 | inactive |
| O=C(NO)c1ccc(C(=O)N/N=C/c2cccc(B(O)O)c2)cc1 | inactive |
| COc1ccc([C@@H]2CC=CC[C@@H](C)Oc3ccccc3C(=O)N(C)[C@H](Cc3ccccc3)C(=O)N2)c(OC)c1 | inactive |
| NC1CCCCC1N.O=C1[O][Pt][O]C1=O (stereo unspecified) | active |
| COc1ccc(-n2nc(CCC(=O)N(C)O)cc2-c2ccc(Cl)cc2)cc1 | active |
| C[C@@H]1CCCCO[C@@H](CN(C)C(=O)Cc2ccccc2)[C@H](C)CN([C@H](C)CO)C(=O)c2cc(NC(=O)Nc3ccccc3)ccc2O1 | inactive |

From the antibiotic and cytotoxicity screens of Wong et al. (2023)
